# Experimental data published in PubChem BioAssay AID1259422 (The Scripps Research Institute Molecular Screening Center, 2018).
# Values joined by “and” are separate entries in the source; they are usually repeats but may differ in a detail not shown here. Equal values may be shown once. Out of some 640,000 compounds screened, about 9,300 (1.5%) were called active. The list comes from a sample in which actives are over-represented; it also holds similar structures and randomly drawn compounds. Values without a mark were called inactive. Rule as the data show it: active = inhibition above about 32%; inactive = the rest.
# Experiment: TEAD-YAP interaction inhibition, primary screen, TEAD-YAP interaction inhibitor project, luminescence, HEK-TIYL cells (AID 1259422);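 also: 0% = median of test compound wells and 100% = reference inhibitor wells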
# Settings: TEAD-Gal4/YAP UAS-luciferase luminescence, at 9.12 µM, stronger effect = higher value
row,Compound,inhibition
1,COc1cccc(/C=N/NC(=O)C(=O)Nc2cccc3ccccc23)c1O,65.7% (active)
2,COC(=O)c1sc(NC(=O)c2ccncc2)c(C#N)c1C,-4%
3,O=C1C(Nc2ccc(F)c(F)c2)=C(N2CCCC2)C(=O)c2ccccc21,-1.87%
4,O=C1C(=O)N(Cc2cccnc2)C(c2cccc(Br)c2)/C1=C(/O)c1ccccc1 (centres undefined),-12.1%
5,CCN(CC)C(=O)C1CCCN(c2nc(NC3CC3)c3ncn(-c4ccccc4)c3n2)C1 (centres undefined),9.83%
6,Cc1ccc(Nc2nc3nonc3nc2NNc2ccccc2)cc1Cl,-9.84%
7,NC(=O)c1ccc(-c2nc(NC3CC3)c3ncn(C4CCCCC4)c3n2)cc1,18%
8,CCN(Cc1ccccc1)S(=O)(=O)c1cc(C(=O)Nc2cccc(C)c2)ccc1F,51.1% (active)
9,COc1ccc(C2CC(C(F)(F)F)n3ncc(C(=O)N4CCN(c5cccc(Cl)c5)CC4)c3N2)cc1OC (centres undefined),-6.74%
10,N#Cc1cccc(-c2ccnc(Nc3ccc(N4CCOCC4)cc3)n2)c1,-9.11%
11,COc1ccc(C(=O)/C=C/Nc2cccc(C(C)O)c2)cc1 (centres undefined),-59.6%
12,O=[N+]([O-])c1ccc(NC(=S)Nc2ccc(Br)cn2)cc1,2.08%
13,Cc1csc(=Nc2ccccc2)n1C1CCCC1,-5.23%
14,CN(c1nc(N)ncc1[N+](=O)[O-])C1CCCCC1,33.8% (active)
15,COC(=O)C1=C(C)N=c2s/c(=C/c3ccc(N(C)C)cc3)c(=O)n2C1c1ccccc1Cl (centres undefined),-14.2%
16,c1cncc(Nc2nccc(Nc3ccc(N4CCOCC4)cc3)n2)c1,2.14%
17,COc1cccc2c(=O)n(CC(=O)NCc3ccccc3)ccc12,38.8% (active)
18,COc1ccccc1-n1nnc(C(=O)NC2CCCc3ccccc32)c1N (centres undefined),45.5% (active)
19,COC(=O)c1c(NC(=O)C(C)N2C(=O)c3ccccc3C2=O)sc2c1CCCC2 (centres undefined),-8.49%
20,O=C(CCCn1c(=S)[nH]c2ccccc2c1=O)NCc1cccc(Cl)c1,3.21%
21,CCc1nc(SCC(N)=O)c2c3c(sc2n1)CCCC3,-22.7%
22,CC1=C(C(=O)OCc2ccccc2)C(c2ccccc2F)CC(=O)N1 (centres undefined),0.13%
23,CNC(=O)c1cc(F)ccc1Nc1cc(Nc2ccc3c(c2)CCC(=O)N3)ncc1C(F)(F)F,78.9% (active)
24,O=C1NC2(CCN(C(=O)C3CCN3C3CCCCC3)CC2)Nc2ccccc21 (centres undefined),7.24%

row,Compound,inhibition
1,NC(=O)CN(c1cc(C(F)(F)F)ccc1Cl)S(=O)(=O)c1ccccc1,-1.66%
2,O=C(c1ccc2nc(N3CCCCC3)sc2c1)N1CCN(c2ccccc2)CC1,-69.3%
3,O=C(NCCOc1ccccc1)c1cnc(N2CCN(c3ccccn3)CC2)s1,-4.73%
4,CC(C(=O)N(C)c1ccccc1)N1C(=O)NC(c2ccccc2)(c2ccccc2)C1=O (centres undefined),6.96%
5,Cc1cccc(N2C(N)=C(C#N)C(c3ccc(F)cc3)C3=C2CC(C)(C)CC3=O)c1 (centres undefined),-0.79%
6,CCCOc1ccc2cc(-c3csc(N)n3)c(=O)oc2c1,59.4% (active)
7,O=C(N/N=C/c1cc(Br)ccc1O)c1ccc(=O)[nH]n1,14.8%
8,O=C(CNC(=O)c1ccco1)N/N=C/c1ccc(F)cc1,2.91%
9,CC1=C(C(=O)Nc2cc(Cl)ccc2C(=O)O)SCCO1,5.44%
10,O=C(O)c1ccc(NS(=O)(=O)c2cccc(C(F)(F)F)c2)cc1,0.38%
11,Cc1ccc(/C=N/NC(=O)c2ccc(Cl)cc2O)o1,-20.5%
12,COc1cc(N2CCOCC2)ccc1Nc1cc(Nc2ccccc2-n2cccn2)c(C(F)(F)F)cn1,-8.57%
13,O=C1CCCC2=C1C(c1ccccc1[N+](=O)[O-])C1=C(CCCC1=O)O2,-1.3%
14,Nc1nc(SCC(=O)Nc2ccc3c(c2)C(=O)c2ccccc2C3=O)n[nH]1,-48.4%
15,Cc1[nH]c2ccccc2c1/C=N/NC(=O)/C(=C/c1ccccc1O)NC(=O)c1ccccc1,83% (active)
16,CC(C)n1cnc2c(NCCc3ccc(O)cc3)nc(Nc3cnccn3)nc21,36.5% (active)
17,COc1ccc(NC(=O)/C=C\c2cccc3ccccc23)c(OC)c1,2.51%
18,Cc1c(C2=N/C(=C/c3cccc(Cl)c3Cl)C(=O)O2)cccc1[N+](=O)[O-],-5.1%
19,CC(C)n1cnc2c(NCCc3ccc(O)cc3)nc(Nc3cccc(N(C)C)c3)nc21,-1.31%
20,O=C1CS(=O)(=O)C(c2ccccc2[N+](=O)[O-])N1c1ccc(Oc2ccc(Cl)cc2)cc1 (centres undefined),11.6%
21,Fc1ccc(Nc2ncnc3c2cnn3-c2ccccc2)cc1,-36.2%
22,CC1CN(C(=S)c2ccc(Br)cc2)CC(C)O1 (centres undefined),6.13%
23,CC(C)(C)c1cc(C(=O)N/N=C/c2c(O)ccc3ccccc23)n[nH]1,-0.43%
24,Cc1ccc(S(=O)(=O)CCc2nnc(NC(=O)c3ccc([N+](=O)[O-])cc3)s2)cc1,-5.17%

row,Compound,inhibition
1,c1ccc(CN2CCC(Nc3nc(-c4ccccc4)nc4c3ncn4C3CCCCC3)CC2)cc1,6.01%
2,O=C1OC(c2ccccc2Cl)=N/C1=C\c1ccco1,4.9%
3,CCCCCCn1c(NNC=O)nc2c1c(=O)[nH]c(=O)n2C,5.98%
4,C/C(CC(=O)NC1CCCC1)=N\NC(=O)COc1cccc(C)c1,-8.3%
5,CCc1c(C(=O)N2CCN(c3cccc(Cl)c3)CC2)[nH]c(C)c1C(C)=O,52.2% (active)
6,CC(C)c1nnc(NC(=O)CCN2C(=O)C3C4C=CC(C4)C3C2=O)s1 (centres undefined),-6.27%
7,Cc1ccc(Oc2ccc(NC(=O)c3ccc(Br)c([N+](=O)[O-])c3)cc2)cc1,20.9%
8,CN(C)C(=O)c1cc(-c2cn[nH]c2)ccc1NC(=O)OCc1ccccc1,-2.11%
9,c1ccc(Nc2nc(N3CCOCC3)c3ccccc3n2)cc1,33.6% (active)
10,O=C(NCCc1ccsc1)c1ccccc1Cl,46.4% (active)
11,Cc1c(Cl)cccc1N1C(=O)C2C3CCC(C3)C2C1=O (centres undefined),3.02%
12,CC(NC(=O)CCc1ccccc1)c1nnc2n1CCN(Cc1cccc(F)c1F)CC2 (centres undefined),-34.9%
13,Cc1ccc(-c2ncn(-c3ccc(Nc4nccc(-c5cc(F)cc(N6CCOCC6)c5)n4)cc3)n2)nc1,8.1%
14,COc1ccccc1N/C=C/C(=O)c1ccc(OC)c(OC)c1,-24% and -18.3%
15,Cc1ccc(Nc2nc(-c3ccccn3)cs2)cc1C,49.9% (active)
16,CC1=C(C(=O)OCC2CCCO2)C(c2cccs2)C2=C(CC(c3cccs3)CC2=O)N1 (centres undefined),9.36%
17,COc1cc(Nc2nc(Nc3cccc(N(C)C)c3)nc3nc[nH]c23)cc(OC)c1OC,46% (active)
18,O=C(Nc1ccc2c(c1)OCCO2)Nc1nnc(N2CCCCCC2)s1,-9.25%
19,Cc1cc(/C=C2/NC(=O)NC2=O)c(C)n1-c1ccc(Cl)cc1,4.42%
20,COc1ccc(OC)c(C(=O)c2coc3ccc(OC)cc23)c1,1.14%
21,N=C1S/C(=C/c2ccc(-c3cc(Cl)ccc3[N+](=O)[O-])o2)C(=O)N1c1nonc1N,5.95%
22,COc1ccc(C(=O)N/N=C/c2c(O)ccc3ccccc23)cc1,58.3% (active)
23,Cc1sc2nc3n(c(=O)c2c1-c1cccs1)CCC3,-2.17%
24,c1ccc(CN2CCC(Nc3nc(Nc4ccc(N5CCOCC5)cc4)c4ncn(C5CCCCC5)c4n3)CC2)cc1,7.35%

row,Compound,inhibition
1,Cc1nnc(NS(=O)(=O)c2ccc([N+](=O)[O-])cc2)s1,-10.9%
2,O=C(c1cc(-c2ccccc2Cl)on1)N1CCCCC1,0.6%
3,Cc1c(C(=O)N2CCN(c3ccc(F)cc3)CC2)sc2ncnc(N(C)c3ccccc3)c12,6.56%
4,Cc1ccnc(NC(c2ccccc2Cl)c2ccc3cccnc3c2O)c1 (centres undefined),77.9% (active)
5,O=S(=O)(c1ccc2c(c1)OCCCO2)N1CCCc2ccccc21,63.8% (active)
6,CC(C)[C@@H](CO)Nc1ccc2ncc(-c3ccc(C#N)cc3)n2n1,29.7%
7,CC(C)n1cnc2c(NC3CCN(Cc4ccccc4)CC3)nc(NC3CCN(Cc4ccccc4)CC3)nc21,23.1%
8,Cc1cccc2c1CC(=O)NC21CCN(Cc2ccc3ccccc3c2)CC1,7.07%
9,CCOC(=O)c1nnn(CC(=O)Nc2cccc(C)c2)c1C(=O)OCC,-6.24%
10,CC(C)n1c(C2COc3ccccc3O2)nc2ncc(-c3ccncc3)cc21 (centres undefined),33% (active)
11,COC(=O)c1ccccc1NC1=C/C(=N/S(=O)(=O)c2ccccc2)c2ccccc2C1=O,5.16%
12,COC(=O)C1=C(C)NC(=O)/C1=C\c1cccc(OCc2ccccc2)c1,-0.2%
13,CC(=O)Nc1ccc(Nc2cc(Nc3ccccn3)nc(N)n2)cc1,-12.6%
14,O=C(COc1ccc(Cl)c(Cl)c1)NC(Cc1ccccc1)C(=O)O (centres undefined),9.8%
15,Cc1cc(C)n(-c2nc(Nc3ccc(OC(F)(F)F)cc3)nc(-n3nc(C)cc3C)n2)n1,-10.5%
16,COc1cc2nc(/C=C/c3ccco3)oc(=O)c2cc1OC,0.76%
17,Cc1cccnc1NC(=S)NC(=O)c1cc2ccccc2o1,-26.1%
18,CCOC(=O)c1c(NC(=S)NC(=O)c2ccccc2)sc2c1CC(C)(CC)OC2 (centres undefined),8.08%
19,Cc1ccc(-c2noc(CCC(=O)N(C)c3ccccc3Cl)n2)cc1,13.7%
20,CN(C)S(=O)(=O)c1ccc(NC(=O)COC(=O)c2ccc(NC(N)=O)cc2)cc1,-1.47%
21,CCc1ccc2oc(-c3ccc(N)cc3)nc2c1,79.6% (active)
22,O=C(C(Cc1ccccc1)NS(=O)(=O)c1cccs1)N1CCc2ccccc21 (centres undefined),7.02%
